From PMC5700166
Changes are numbered by the printed parent chain.

Experiments:
Test in all cases: protein-binding microarray (PBM); PBM: ~300 nM protein, 6 mM HEPES pH 7.8, 80 mM KCl, 0.5 mM EDTA, 0.5 mM EGTA, 6% glycerol, 35 ng/ul poly-dIdC, 1% milk, 1 h, room temperature; Ap Aiptasia and Nv Nematostella (sea anemones) / Co Capsaspora / Aq Amphimedon (sponge) / Dm Drosophila / Hu human; RHD is the Rel homology domain; high values mean tight binding
Settings in all cases: dsDNA, one strand shown
GST-Ap-NF-kB RHD = target: T1, GST-Ap-NF-kB RHD (Exaiptasia pallida (Aiptasia), UniProt A0A913YAJ5 2-422)
T1 sequence: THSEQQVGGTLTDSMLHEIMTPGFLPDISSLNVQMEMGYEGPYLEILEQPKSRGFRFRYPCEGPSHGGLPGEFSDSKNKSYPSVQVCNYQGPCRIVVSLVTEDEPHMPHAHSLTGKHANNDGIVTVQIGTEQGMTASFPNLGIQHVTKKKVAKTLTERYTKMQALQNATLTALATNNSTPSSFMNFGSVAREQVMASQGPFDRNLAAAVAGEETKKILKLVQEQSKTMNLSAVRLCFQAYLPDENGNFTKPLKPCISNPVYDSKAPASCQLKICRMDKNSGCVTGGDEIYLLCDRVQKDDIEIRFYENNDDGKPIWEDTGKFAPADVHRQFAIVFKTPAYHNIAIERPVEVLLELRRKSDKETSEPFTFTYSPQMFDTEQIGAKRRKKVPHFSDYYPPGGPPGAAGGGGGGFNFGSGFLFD

[1] = target: T2, GST-Nv-NF-kB (Cys allele) (Nematostella vectensis, UniProt E5G601 2-411)
T2 sequence: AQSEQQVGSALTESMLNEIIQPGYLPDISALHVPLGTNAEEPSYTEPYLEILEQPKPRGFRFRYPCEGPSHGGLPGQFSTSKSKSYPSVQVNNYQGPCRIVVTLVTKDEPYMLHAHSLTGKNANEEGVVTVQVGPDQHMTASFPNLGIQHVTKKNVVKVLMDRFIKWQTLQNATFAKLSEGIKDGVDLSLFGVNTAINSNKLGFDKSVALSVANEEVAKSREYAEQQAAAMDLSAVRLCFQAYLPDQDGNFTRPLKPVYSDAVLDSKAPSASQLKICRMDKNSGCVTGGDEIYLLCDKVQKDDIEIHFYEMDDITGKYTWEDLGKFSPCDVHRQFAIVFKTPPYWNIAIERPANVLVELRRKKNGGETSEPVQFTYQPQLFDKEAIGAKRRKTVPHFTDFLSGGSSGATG

[2] = target: T3, GST-Nv-NF-kB (Ser allele) (Nematostella vectensis, UniProt A7UNT2 2-411)
T3 sequence: T2 sequence with Q21R, C66S, S207N, E215Q, V217A, E225K, A268E, D399E

GST-Co-NF-kB = target: T4, GST-Co-NF-kB (Capsaspora owczarzaki, UniProt F1ARL5 200-546)
T4 sequence: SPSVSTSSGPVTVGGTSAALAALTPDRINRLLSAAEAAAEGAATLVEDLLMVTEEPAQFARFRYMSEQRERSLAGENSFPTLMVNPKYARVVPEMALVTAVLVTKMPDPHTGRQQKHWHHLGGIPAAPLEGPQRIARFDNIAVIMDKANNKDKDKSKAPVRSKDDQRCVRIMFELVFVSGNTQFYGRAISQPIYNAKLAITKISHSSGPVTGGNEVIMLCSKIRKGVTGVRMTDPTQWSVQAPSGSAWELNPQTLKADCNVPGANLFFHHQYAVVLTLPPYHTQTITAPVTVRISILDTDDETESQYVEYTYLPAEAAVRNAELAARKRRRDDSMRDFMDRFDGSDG

GST-Dm-Relish = target: T5, GST-Dm-Relish (Drosophila melanogaster, UniProt Q94527 99-473)
T5 sequence: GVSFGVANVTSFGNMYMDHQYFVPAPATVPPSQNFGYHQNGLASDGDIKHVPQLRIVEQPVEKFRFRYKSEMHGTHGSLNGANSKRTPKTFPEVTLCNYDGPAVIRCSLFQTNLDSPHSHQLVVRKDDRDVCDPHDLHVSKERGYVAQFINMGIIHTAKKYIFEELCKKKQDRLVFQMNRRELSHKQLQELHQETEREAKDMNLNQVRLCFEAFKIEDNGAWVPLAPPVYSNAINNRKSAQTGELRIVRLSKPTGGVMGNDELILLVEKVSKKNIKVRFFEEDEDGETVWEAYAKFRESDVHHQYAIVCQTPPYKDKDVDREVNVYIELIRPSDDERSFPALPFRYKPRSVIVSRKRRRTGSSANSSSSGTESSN

GST-Aq-NF-kB = target: T6, GST-Aq-NF-kB (Amphimedon queenslandica, UniProt A9Y5G7 2-389)
T6 sequence: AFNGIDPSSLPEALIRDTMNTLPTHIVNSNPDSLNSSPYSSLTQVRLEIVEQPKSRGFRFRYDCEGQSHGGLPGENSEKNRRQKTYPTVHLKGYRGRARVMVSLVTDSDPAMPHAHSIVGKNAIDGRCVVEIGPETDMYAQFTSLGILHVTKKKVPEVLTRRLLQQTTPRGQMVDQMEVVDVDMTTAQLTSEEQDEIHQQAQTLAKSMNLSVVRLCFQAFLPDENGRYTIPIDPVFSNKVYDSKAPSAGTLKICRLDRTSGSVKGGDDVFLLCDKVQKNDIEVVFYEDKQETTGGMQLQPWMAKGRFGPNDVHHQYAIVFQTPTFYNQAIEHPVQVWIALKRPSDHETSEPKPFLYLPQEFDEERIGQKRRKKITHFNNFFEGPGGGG

GST-Hu-p50 = GST-Hu-p50 (Homo sapiens, UniProt P19838 7-356)
Sequence of GST-Hu-p50 (P19838 7-356): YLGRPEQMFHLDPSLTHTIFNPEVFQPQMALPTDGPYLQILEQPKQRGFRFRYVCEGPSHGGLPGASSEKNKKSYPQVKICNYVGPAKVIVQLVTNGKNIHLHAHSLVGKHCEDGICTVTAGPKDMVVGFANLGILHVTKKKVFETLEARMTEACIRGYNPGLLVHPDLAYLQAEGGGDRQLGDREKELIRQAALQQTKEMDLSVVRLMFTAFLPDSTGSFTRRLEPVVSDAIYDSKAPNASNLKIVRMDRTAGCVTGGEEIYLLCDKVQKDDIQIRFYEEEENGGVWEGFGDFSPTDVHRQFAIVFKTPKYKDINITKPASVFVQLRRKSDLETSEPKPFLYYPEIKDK

Row | Sequence | binding signal (GST-Ap-NF-kB RHD) | binding signal [1] | binding signal [2] | binding signal (GST-Co-NF-kB) | binding signal (GST-Dm-Relish) | binding signal (GST-Aq-NF-kB) | binding signal (GST-Hu-p50)
1 | CCGATTAACATCAATCTTTCCCCTGATGTTAATCGGGTCTTGATTCGCTTGACGCTGCTG | 5.5 z-score | 7.61 z-score | 8.93 z-score | 8.32 z-score | 3.33 z-score | 5.91 z-score | 5.41 z-score
2 | CCGATTAACATCAAATTCCCCCCTGATGTTAATCGGGTCTTGATTCGCTTGACGCTGCTG | 8.5 z-score | 8.77 z-score | 8.88 z-score | 10.1 z-score | 8.4 z-score | 7.65 z-score | 6.85 z-score
3 | CCGATTAACATCAAAATACCCCGTGATGTTAATCGGGTCTTGATTCGCTTGACGCTGCTG | 6.29 z-score | 5.39 z-score | 5.69 z-score | 5.77 z-score | 5.44 z-score | 5.69 z-score | 5.49 z-score
4 | CCGATTAACATCACGAAACCCCCTGATGTTAATCGGGTCTTGATTCGCTTGACGCTGCTG | 8.57 z-score | 6.39 z-score | 7.65 z-score | 2.69 z-score | 8.51 z-score | 6.37 z-score | 7.11 z-score
5 | CCGATTAACATCACGTTTCCCCCTGATGTTAATCGGGTCTTGATTCGCTTGACGCTGCTG | 6.91 z-score | 6.46 z-score | 9.03 z-score | 9.58 z-score | 2.71 z-score | 5.17 z-score | 6.64 z-score
6 | CCGATTAACATCAGGGGGGAAAATGATGTTAATCGGGTCTTGATTCGCTTGACGCTGCTG | 7.23 z-score | 6.13 z-score | 8.77 z-score | 11.5 z-score | 4.99 z-score | 6.28 z-score | 7.08 z-score
7 | CCGATTAACATCAGGGGAATAACTGATGTTAATCGGGTCTTGATTCGCTTGACGCTGCTG | 6.5 z-score | 8.18 z-score | 7.95 z-score | 7.09 z-score | 9.39 z-score | 6.98 z-score | 5.61 z-score
8 | CCGATTAACATCAAACTCCCCCCTGATGTTAATCGGGTCTTGATTCGCTTGACGCTGCTG | 7.58 z-score | 6.49 z-score | 6.75 z-score | 7.67 z-score | 7.11 z-score | 6.54 z-score | 6.75 z-score
9 | CCGATTAACATCAGGGGGTTCTATGATGTTAATCGGGTCTTGATTCGCTTGACGCTGCTG | 7.12 z-score | 5.57 z-score | 6.75 z-score | 2.36 z-score | 6.97 z-score | 5.33 z-score | 5.89 z-score
10 | CCGATTAACATCAAAAAAGTCCCTGATGTTAATCGGGTCTTGATTCGCTTGACGCTGCTG | 8.8 z-score | 11.6 z-score | 11.5 z-score | 2.41 z-score | 9.77 z-score | 8.92 z-score | 7.77 z-score
11 | CCGATTAACATCAGGGGGATAACTGATGTTAATCGGGTCTTGATTCGCTTGACGCTGCTG | 6.6 z-score | 4.96 z-score | 5.96 z-score | 6.99 z-score | 7.19 z-score | 5.34 z-score | 5.17 z-score
12 | CCGATTAACATCAGGGAGTTTTATGATGTTAATCGGGTCTTGATTCGCTTGACGCTGCTG | 5.33 z-score | 7.35 z-score | 6.78 z-score | 2.72 z-score | 5.65 z-score | 6.93 z-score | 5.8 z-score
13 | CCGATTAACATCAGGGAATGCCCTGATGTTAATCGGGTCTTGATTCGCTTGACGCTGCTG | 5.58 z-score | 7.18 z-score | 4.19 z-score | 1.43 z-score | 7.7 z-score | 7.91 z-score | 3.67 z-score
14 | CCGATTAACATCAAAAAAATCCCTGATGTTAATCGGGTCTTGATTCGCTTGACGCTGCTG | 6.44 z-score | 7.72 z-score | 6.74 z-score | 2.41 z-score | 8.77 z-score | 7.45 z-score | 5.87 z-score
15 | CCGATTAACATCAGGGAAAAGTATGATGTTAATCGGGTCTTGATTCGCTTGACGCTGCTG | 3.35 z-score | 4.5 z-score | 6.25 z-score | 4.73 z-score | 1.56 z-score | 3.86 z-score | 2.97 z-score
16 | CCGATTAACATCAAGTAATCCCCTGATGTTAATCGGGTCTTGATTCGCTTGACGCTGCTG | 7.36 z-score | 7.72 z-score | 7.94 z-score | 3.88 z-score | 7.56 z-score | 6.04 z-score | 5.93 z-score
17 | CCGATTAACATCAAATAATACCCTGATGTTAATCGGGTCTTGATTCGCTTGACGCTGCTG | 3.69 z-score | 5.65 z-score | 5.61 z-score | 1.91 z-score | 3.33 z-score | 6.24 z-score | 4.35 z-score
18 | CCGATTAACATCACGGGGATTTCTGATGTTAATCGGGTCTTGATTCGCTTGACGCTGCTG | 9.25 z-score | 9.87 z-score | 10.8 z-score | 5.27 z-score | 9.88 z-score | 7.52 z-score | 7.58 z-score
19 | CCGATTAACATCAAAAGTCCCCATGATGTTAATCGGGTCTTGATTCGCTTGACGCTGCTG | 7.92 z-score | 7.91 z-score | 7.59 z-score | 3.45 z-score | 8.38 z-score | 7.23 z-score | 6.84 z-score
